# TDP1 cell CPT: growth inhibition of DT40 Tdp1-/-;hTDP1 cells with camptothecin (screen for TDP1 inhibitors); 420,000 tested, 12% active; Potency, µM (series often up to 46.2 µM), inactives show at the top dose activity change, negative = growth inhibition, most hits filed as inhibitors; AID 686979; chicken DT40 Tdp1-/-;hTDP1 cells + 20 nM CPT, ATP luminescence, 48 h; note: potency is the fitted concentration of half-maximal effect; nearly all actives have a fitted effect of over 55% in size
#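 Chicken DT40 Tdp1-/- cells complemented with human TDP1, 400 cells/well, exposed to compounds plus 20 nM camptothecin for at least 48 h at 37 C; viability read as ATP content by CellTiter-Glo luminescence.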
# HT1080 IDH1KD tx: kills HT-1080 cells with IDH1 knockdown; HT-1080 IDH1 knockdown viability, ATP luminescence, 48 h; Potency, µM (top dose mostly 46.1 µM), for inactives: at the highest dose activity, negative = toxicity, most hits filed as cytotoxic; 360,000 tested, 2% active;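 note: potency is the fitted concentration of half-maximal effect; 0% = DMSO wells and -100% = cell-free medium wells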
#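 In this qHTS, HT-1080 cells depleted of IDH1 are exposed for 48 h at 37 °C to compound titrations. Toxicity is scored from CellTiter-Glo luminescence, with DMSO as full viability and medium alone as none.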
# TDP1 cell noCPT: qHTS for Inhibitors of human tyrosyl-DNA phosphodiesterase 1 (TDP1): qHTS in cells in absence of CPT. Potency, µM (series often up to 46.2 µM), without a hit: top-dose activity change, negative = growth inhibition, most hits filed as inhibitors. 420,000 tested, 15% active. DT40 Tdp1-/- hTDP1 cells, no CPT, ATP luminescence, 48 h. AID 686978, 2013; note: potency is the fitted concentration of half-maximal effect; nearly all actives have a fitted effect of over 55% in size
#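 Luminescent ATP content (CellTiter-Glo) served as the growth readout. Knockout chicken DT40 cells expressing human TDP1 were exposed to compounds without camptothecin for a minimum 48 hr at 37 °C.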
# IL1B secr inh: inhibitors of inflammasome signaling (IL-1 beta secretion); THP-1 LPS/ATP IL-1B secretion, AlphaLISA, 16 h; active compounds read low; activity change, % at 57.5 µM; 360,000 tested, 4.7% active; AID 743279; in the data active = activity change below about -50%; inconclusive = mostly about -30% to -49%
#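 THP-1 cells pretreated 1 hr with compounds (up to 57.5 uM final), then stimulated with LPS (250 ng/mL final) plus ATP (1.25 mM final); secreted IL-1B measured by AlphaLISA after 16 hr, decreased signal indicating inhibition.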
# HT1080-NT tox: kills 2HG-producing HT-1080-NT fibrosarcoma cells; HT-1080-NT fibrosarcoma viability, CellTiter-Glo ATP luminescence, 48 h; Potency, µM (series often up to 46.1 µM), for inactives: top-dose activity, negative = less viability, actives largely listed as cytotoxic; 360,000 tested, 1.6% active;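 note: NT is the 2HG producing partner of a matched IDH1 knockdown line; potency is the fitted concentration of half-maximal effect; 0% = DMSO-treated cells and -100% = media-only wells without cells; nearly all actives have a fitted effect of over 55% in size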
#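 750 cells/well, RPMI + 5% FBS; 2 h settle, compound pin-transfer, 48 h at 37 degrees C. CellTiter-Glo 10 min RT, luminescence. Normalized to DMSO and media-only wells.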
# ALOX12 inh: inhibitors of human 12S-lipoxygenase ALOX12 | P18054 | purified 12hLO, xylenol orange hydroperoxide absorbance | Potency, µM (titrated, usually from 108 µM), for the others: at the highest dose activity change, negative = inhibition, most hits filed as inhibitors | 580,000 tested, 1.1% active | AID 1671190; note: potency is the fitted concentration of half-maximal effect
# Target sequence (P18054 whole entry, looked up): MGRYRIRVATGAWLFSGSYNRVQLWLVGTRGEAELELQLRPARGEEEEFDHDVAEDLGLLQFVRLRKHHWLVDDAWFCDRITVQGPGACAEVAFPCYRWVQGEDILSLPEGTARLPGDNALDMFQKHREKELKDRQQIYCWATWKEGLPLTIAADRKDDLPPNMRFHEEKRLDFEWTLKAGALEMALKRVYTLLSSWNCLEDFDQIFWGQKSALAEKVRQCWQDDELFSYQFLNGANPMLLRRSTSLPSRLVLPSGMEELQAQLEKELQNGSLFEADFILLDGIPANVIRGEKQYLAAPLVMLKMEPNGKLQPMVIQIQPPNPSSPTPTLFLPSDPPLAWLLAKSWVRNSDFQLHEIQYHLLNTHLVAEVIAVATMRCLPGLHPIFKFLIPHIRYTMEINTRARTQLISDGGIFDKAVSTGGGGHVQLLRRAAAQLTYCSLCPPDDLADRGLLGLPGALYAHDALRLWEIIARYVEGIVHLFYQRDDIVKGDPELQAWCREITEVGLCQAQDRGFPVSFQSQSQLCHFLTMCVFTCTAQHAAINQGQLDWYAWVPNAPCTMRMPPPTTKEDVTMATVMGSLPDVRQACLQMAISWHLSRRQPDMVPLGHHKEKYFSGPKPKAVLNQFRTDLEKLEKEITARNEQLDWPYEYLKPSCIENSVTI
#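 Purified human 12hLO (150 nM final) in 25 mM Hepes, 0.01% Triton X-100, pH 7.0 was preincubated 15 min at room temperature with compound. Then 40 uM arachidonic acid was added, 30 min. Hydroperoxide was read by Fe-XO absorbance ratio 573/405 nm.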
# Starred values were filed as active, the others as inactive; u = inconclusive; x = no result shown; ! = not confirmed by another sample; [ ] = remark or other dose. This excerpt belongs to a sample that is enriched for hits. Unless noted, calls come from the whole dose curve; as a rule, active = well fitted curve in the direction sought with a large enough effect; inconclusive = small, poorly fitted or top-dose-only effect, or another doubt; inactive = no such curve, though single readings can be large; an effect the other way counts as inactive or inconclusive. Unless noted, % is set by controls: 0 for no effect and ±100 for the full control effect.
SMILES,TDP1 cell CPT,HT1080 IDH1KD tx,TDP1 cell noCPT,IL1B secr inh,HT1080-NT tox,ALOX12 inh
COC(=O)C1=C(c2ccc(F)cc2OCc2ccccc2)C[C@@H]2CC[C@H]1N2C(=O)NCc1ccc(C(F)(F)F)cc1,23.1µM*,-4.1%,u,-52.2*,-2.4%,11.2%
C=CCN1C(=O)NC(=O)/C(=C/c2cccn2C)C1=O,u,-9.2%,u,0.0,-10.5%,u
O=C(c1cc(Br)c[nH]1)C(Cl)(Cl)Cl,x,x,x,x,x,-19.2%
O=C1NC(=O)N(c2ccccc2)C(=O)/C1=C\c1ccc([N+](=O)[O-])s1,20.6µM*,-2.0%,8.2µM*,-69.4*,4.3%,0.0%
CCOC(=O)C1=C(c2ccccc2)N=c2s/c(=C\c3ccc(O)cc3)c(=O)n2C1c1cccs1 (configuration not stated),11.6µM*,u,16.4µM*,-78.4*,u,-7.6%[57.4 µM]
Cc1cccnc1-n1c(-c2ccccc2)nc2ccccc2c1=O,13µM*,1.9%,13µM*,0.0,0.0%,-18.3%
COc1ccc2c(c1)C1(CCN(C(=O)COc3cccc(C)c3)C1)C(=O)N2C (configuration not stated),x,x,x,x,x,-10.4%
O=C(CCl)c1ccc(Cl)cc1Cl,21.7µM*,x,13.7µM*,x,x,u
COc1ccccc1CNC(=O)[C@H]1CN2CC[C@H]1C[C@@H]2Cn1cc(CCO)nn1,x,x,x,x,x,19.8%[176 µM]
Cc1cccc(Cn2c(=O)n(CC3CCC(C(=O)N4CCC(C)CC4)CC3)c(=O)c3sccc32)c1 (configuration not stated),20.6µM*,x,16.4µM*,x,x,-16.7%
C=C[C@H]1CN2CC[C@H]1C[C@@H]2CNC(=O)C(N)=O,x,x,x,x,x,18.7%[176 µM]
C[C@]12CCC3C(CC[C@H]4C[C@H](OC(=O)c5cccnc5)CC[C@]34C)C1CCC2=O (some centres not stated),u,-11.7%,23.1µM*,20.6,-6.3%,u
c1ccc2c(CN3CCOCC3)c[nH]c2c1,u,-8.2%,u,32.5,-3.8%,9.7%
CCCC1=Nc2cc(C(=O)NC3CCC(C)CC3)ccc2Sc2ccccc21 (configuration not stated),6.51µM*,x,4.11µM*,x,x,-1.1%
COC(=O)C1=C(c2ccc(OC(F)(F)F)cc2)C[C@@H]2CC[C@H]1N2C(=O)NC1CC1,20.6µM*,4.4%,14.6µM*,21.8,12.7%,17.9%
O=C1NC2(CCN(Cc3cccnc3)C2)Oc2ccccc21 (configuration not stated),x,x,x,x,x,14.6%[176 µM]
CCc1nc2c(OCc3ccc(C(F)(F)F)cc3)cccn2c1N(C)C(=O)C(C)C,u,-11.1%,25.9µM*,-23.3,-11.8%,-3.7%
O=C1CN(C(=O)c2cn(Cc3ccccc3)c3ccccc23)CCN1,x,x,x,x,x,-15.9%
COc1cccc(C2=CC(c3cc(Br)ccc3F)n3nnnc3N2)c1 (configuration not stated),1.3µM*,x,1.3µM*,x,x,0.8%
COc1cc(CN2CC3CC(C2)c2cccc(=O)n2C3)cc(OC)c1OC (configuration not stated),-3.7%,0.2%,-1.8%,-14.4,2.6%,u
COc1ccc(/C=C/c2cc(O)cc(O)c2)cc1,2.59µM*,x,4.61µM*,x,x,x
O=S(=O)(NCC(c1cccnc1)N1CCN(c2ccc(F)cc2)CC1)c1ccccc1 (configuration not stated),11.6µM*,-6.0%,20.6µM*,9.1,2.9%,8.3%
Cc1cccc(Cn2c(=O)n(Cc3ccc(C(=O)NC4CCN(Cc5ccccc5)CC4)cc3)c(=O)c3ccccc32)c1,4.11µM*,x,3.26µM*,x,x,-21.6%
CCOC(=O)c1ccc(S(=O)(=O)n2c(=O)oc3ccccc32)cc1,u,2.2%,-22.3%,68.9,4.8%,u
CCOC(=O)C1(c2ccccc2)CCN(CC(=O)c2ccc(NC(C)=O)cc2)CC1,u,-4.4%,u,10.9,-4.5%,-16.8%
SMILES,TDP1 cell CPT,HT1080 IDH1KD tx,TDP1 cell noCPT,IL1B secr inh,HT1080-NT tox,ALOX12 inh
O=C(N1CCC2(CC1)NCc1ccccc1-n1ccnc12)C1(c2ccccc2)CC1,x,x,x,x,x,5.5%
Cn1nc(-c2ccc(OCC(=O)N3CCN(Cc4ccccc4)CC3)cc2)c2ccccc2c1=O,13µM*,-14.3%,6.51µM*,5.0,-3.5%,u
O=C(c1ccccc1F)c1cn(CC(=O)N2CCOCC2)c2ccccc12,-23.4%,-1.3%,-4.5%,-12.8,-0.5%,2.1%
COc1cc2c(cc1Oc1cccc(N(C)C)c1)NC(=O)C21CCN(Cc2ccccc2)CC1,x,x,x,x,x,89.1µM*
Cc1c2ccncc2c(C)c2c1[nH]c1ccccc12,2.31µM*,3.66µM*,1.46µM*,-79.4*,10.3µM*,-15.2%
COc1ccccc1N1CCN(Cc2c[nH]c3ccccc23)CC1,4.11µM*,u,5.8µM*,x,u,u
C=C[C@H]1CN2CC[C@H]1C[C@@H]2CNC(=O)COc1ccccc1,x,x,x,x,x,75.4%[176 µM]
Cc1cc(C)cc(C(=O)N2CCC3(CC2)c2nccn2-c2ccccc2CN3C)c1,x,x,x,x,x,7.6%
CC(=O)Nc1ccc(S(=O)(=O)NC[C@H]2C[C@@H]3CCN2C[C@@H]3c2cc(C3CCCC3)nn2C)cc1,x,x,x,x,x,34.6%
O=C(N[C@@H](COc1ccc2[nH]c(=O)[nH]c2c1)c1ccccc1)c1cccn(Cc2ccc(F)c(F)c2)c1=O,x,x,x,x,x,2.3%[57.4 µM]
CCn1c(=O)oc2cc(NC(=O)CCl)ccc21,11.6µM*,5.17µM*,14.6µM*,-99.8*,8.2µM*,-10.7%
COC(=O)c1cn(S(=O)(=O)c2ccccc2)c2ccccc12,u,-4.7%,25.9µM*,-2.2,-6.8%,0.0%
CN1C[C@H](C(=O)N[C@]2(C)O[C@@]3(O)[C@@H]4CCCN4C(=O)[C@H](Cc4ccccc4)N3C2=O)CC2c3cccc4[nH]cc(c34)C[C@H]21 (some centres not stated),u,u,18.4µM*!,-14.9,u,u
Cc1cccc(OCC(=O)N2[C@H]3CC[C@@H]2c2cnc(-c4ccccc4)nc2C3)c1,x,x,x,x,x,28.4%
Cc1ccc(C(=O)NC[C@H]2C[C@@H]3CCN2C[C@@H]3c2cc(-c3cccs3)nn2C)cc1,x,x,x,x,x,61.5%[176 µM]
C=C1C=C(C(F)F)n2ncc(C(=O)NCc3ccccc3F)c2N1,u,x,11.2µM*,x,x,x
O=c1c2ccccc2nc(-c2ccccc2)n1-c1ccc(O)cc1,u,-7.0%,u,6.8,18.1%,16.4%
CCC(CC)c1cc([C@H]2CN3CC[C@H]2C[C@@H]3CNC2CCN(C(C)=O)CC2)nc(-c2ccncc2)n1,x,x,x,x,x,96.6%
CCOC(=O)C1=C(N)Oc2cc(C)oc(=O)c2C12C(=O)Nc1ccccc12 (configuration not stated),x,x,x,x,x,18.8%
CCc1ccccc1NC(=O)Nc1cc(C(=O)NCc2ccc(C(C)C)cc2)ccc1N1CCCC1,u,x,u,x,x,-18.6%

# Compound activity (PubChem)
